The values that follow come from article PMC7862700, “An all-to-all approach to the identification of sequence-specific readers for epigenetic DNA modifications on cytosine”.

Common to all, as to assay: DAPPL (digital affinity profiling via proximity ligation, sequencing); 10 mM Tris-HCl pH 7.5, 50 mM NaCl, 1 mM DTT, 4% glycerol, room temperature, 30 min; GST-TFs on glutathione beads, 16-mer random dsDNA library, 0.1% formaldehyde crosslink after washing; high values mean tight binding
One assay deals with T1, FLI1 (Homo sapiens, UniProt Q01543 1-452).
T1 sequence: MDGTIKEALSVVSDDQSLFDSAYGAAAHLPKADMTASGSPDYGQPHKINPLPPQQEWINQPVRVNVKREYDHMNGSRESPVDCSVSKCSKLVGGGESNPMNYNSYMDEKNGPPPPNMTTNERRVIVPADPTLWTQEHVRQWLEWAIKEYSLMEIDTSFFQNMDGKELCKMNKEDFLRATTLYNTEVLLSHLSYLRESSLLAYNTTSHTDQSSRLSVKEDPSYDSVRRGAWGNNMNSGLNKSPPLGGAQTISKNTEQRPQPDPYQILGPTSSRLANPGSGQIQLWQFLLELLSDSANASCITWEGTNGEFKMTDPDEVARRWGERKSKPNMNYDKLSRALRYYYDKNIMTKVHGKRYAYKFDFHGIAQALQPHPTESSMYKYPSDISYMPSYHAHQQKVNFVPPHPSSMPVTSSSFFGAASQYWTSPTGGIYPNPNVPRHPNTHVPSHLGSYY
The conditions noted are these: protein: recombinant; tags: N-terminal GST; dsDNA, one strand shown. In outline:
(§1)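 Pools were built from human transcription factors expressed in yeast as GST fusions, captured on glutathione beads and DNA-barcoded, along with a tag-only sample. Incubation with 200 nmole of a 16-mer random double-stranded DNA library lasted 30 min at room temperature in Tris/NaCl/DTT/glycerol buffer, and was followed by washing, 0.1% formaldehyde crosslinking, proximity ligation, PCR amplification and Illumina NextSeq500 sequencing. Binding signal is the quotient of each hexamer's read frequency for a factor and its frequency for the tag-only sample.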

Another assay concerns the target T2, ELK1 (Homo sapiens, UniProt P19419 1-428).
T2 sequence: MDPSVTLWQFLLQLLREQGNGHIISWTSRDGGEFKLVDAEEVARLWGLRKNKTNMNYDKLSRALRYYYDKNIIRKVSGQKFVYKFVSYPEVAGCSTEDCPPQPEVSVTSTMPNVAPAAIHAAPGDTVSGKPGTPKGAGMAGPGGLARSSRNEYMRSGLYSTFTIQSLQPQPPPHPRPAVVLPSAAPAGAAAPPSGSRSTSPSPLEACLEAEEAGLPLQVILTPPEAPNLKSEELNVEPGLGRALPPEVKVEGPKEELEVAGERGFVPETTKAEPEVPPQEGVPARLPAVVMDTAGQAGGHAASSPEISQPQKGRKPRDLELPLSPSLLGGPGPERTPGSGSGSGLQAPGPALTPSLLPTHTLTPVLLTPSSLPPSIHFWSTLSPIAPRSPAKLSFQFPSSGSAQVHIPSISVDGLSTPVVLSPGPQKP
The settings on record: protein: recombinant; tags: N-terminal GST; dsDNA, one strand shown. In outline:
as §1

The next assay has as its target T3, GABPA (Homo sapiens, UniProt Q06546 1-454).
T3 sequence: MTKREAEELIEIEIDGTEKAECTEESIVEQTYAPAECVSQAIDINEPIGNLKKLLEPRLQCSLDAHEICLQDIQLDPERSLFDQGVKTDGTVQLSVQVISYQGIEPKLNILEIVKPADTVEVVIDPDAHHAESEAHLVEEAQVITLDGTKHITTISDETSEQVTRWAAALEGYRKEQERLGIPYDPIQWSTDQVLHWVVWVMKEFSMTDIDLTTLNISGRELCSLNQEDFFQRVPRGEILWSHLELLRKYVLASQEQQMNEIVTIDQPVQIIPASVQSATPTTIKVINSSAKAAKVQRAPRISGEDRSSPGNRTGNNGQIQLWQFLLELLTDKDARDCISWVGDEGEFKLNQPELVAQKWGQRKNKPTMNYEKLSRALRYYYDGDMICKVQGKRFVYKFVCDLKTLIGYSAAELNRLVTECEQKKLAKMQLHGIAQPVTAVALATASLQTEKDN
The conditions noted are these: protein: recombinant; tags: N-terminal GST; dsDNA, one strand shown. In outline: as §1

Another assay has as its target T4, ERG (Homo sapiens, UniProt P11308 1-479).
T4 sequence: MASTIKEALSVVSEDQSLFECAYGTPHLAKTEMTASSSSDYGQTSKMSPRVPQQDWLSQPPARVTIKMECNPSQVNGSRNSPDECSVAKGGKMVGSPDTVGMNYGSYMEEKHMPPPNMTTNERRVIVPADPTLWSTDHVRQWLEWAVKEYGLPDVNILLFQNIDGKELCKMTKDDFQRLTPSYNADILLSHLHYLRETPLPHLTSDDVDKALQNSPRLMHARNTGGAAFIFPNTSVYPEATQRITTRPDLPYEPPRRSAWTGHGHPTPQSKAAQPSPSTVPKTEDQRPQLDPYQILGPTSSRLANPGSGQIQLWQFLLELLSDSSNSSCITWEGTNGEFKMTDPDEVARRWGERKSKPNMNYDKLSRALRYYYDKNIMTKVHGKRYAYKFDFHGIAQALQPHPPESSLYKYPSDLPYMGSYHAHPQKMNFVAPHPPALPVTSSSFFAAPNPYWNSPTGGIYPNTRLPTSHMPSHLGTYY
The settings on record: protein: recombinant; tags: N-terminal GST; dsDNA, one strand shown. In outline:
as §1

For another assay, the target named is ELF1 (Homo sapiens, UniProt P32519 1-619). The settings on record: protein: recombinant; tags: N-terminal GST; dsDNA, one strand shown. In outline:
as §1

Another assay deals with T5, EHF (Homo sapiens, UniProt Q9NZC4 1-300).
T5 sequence: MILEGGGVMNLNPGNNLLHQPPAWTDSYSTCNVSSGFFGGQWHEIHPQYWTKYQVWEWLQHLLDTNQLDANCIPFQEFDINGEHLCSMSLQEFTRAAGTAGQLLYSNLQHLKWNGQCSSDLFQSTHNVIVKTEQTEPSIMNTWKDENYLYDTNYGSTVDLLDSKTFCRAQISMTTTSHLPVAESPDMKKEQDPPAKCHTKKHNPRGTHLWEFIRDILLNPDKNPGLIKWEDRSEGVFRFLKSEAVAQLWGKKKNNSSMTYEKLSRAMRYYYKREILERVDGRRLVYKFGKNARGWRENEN
The settings on record: protein: recombinant; tags: N-terminal GST; dsDNA, one strand shown. In outline:
as §1

The target in a further assay is SPI1 (Homo sapiens, UniProt P17947 1-270). The conditions noted are these: protein: recombinant; tags: N-terminal GST; dsDNA, one strand shown. An outline of the steps: as §1
The next assay addresses SPIB (Homo sapiens, UniProt Q01892 1-262). The conditions noted are these: protein: recombinant; tags: N-terminal GST; dsDNA, one strand shown. An outline of the steps:
as §1

For a further assay, the target named is T6, ELK3 (Homo sapiens, UniProt P41970 1-407).
T6 sequence: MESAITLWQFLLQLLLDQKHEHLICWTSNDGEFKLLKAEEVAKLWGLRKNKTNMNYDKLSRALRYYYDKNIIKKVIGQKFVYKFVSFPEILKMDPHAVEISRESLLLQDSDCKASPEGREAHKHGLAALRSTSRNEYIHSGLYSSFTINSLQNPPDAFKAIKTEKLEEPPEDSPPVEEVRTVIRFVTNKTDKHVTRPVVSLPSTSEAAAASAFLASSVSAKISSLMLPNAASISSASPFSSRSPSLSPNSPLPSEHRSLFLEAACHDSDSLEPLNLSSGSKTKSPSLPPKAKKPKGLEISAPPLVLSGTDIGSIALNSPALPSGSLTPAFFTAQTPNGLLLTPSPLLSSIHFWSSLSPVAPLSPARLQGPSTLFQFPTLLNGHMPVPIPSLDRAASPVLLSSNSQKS
The conditions noted are these: protein: recombinant; tags: N-terminal GST; dsDNA, one strand shown. In outline: as §1

For a further assay, the target named is T7, FEV (Homo sapiens, UniProt Q99581 1-238).
T7 sequence: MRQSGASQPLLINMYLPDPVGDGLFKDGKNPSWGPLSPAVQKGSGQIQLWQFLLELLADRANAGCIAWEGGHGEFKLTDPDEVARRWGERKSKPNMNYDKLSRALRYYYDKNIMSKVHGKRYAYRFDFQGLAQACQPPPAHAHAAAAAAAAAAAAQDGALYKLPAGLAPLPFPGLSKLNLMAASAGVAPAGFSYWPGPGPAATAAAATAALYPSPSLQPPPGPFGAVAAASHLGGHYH
The conditions noted are these: protein: recombinant; tags: N-terminal GST; dsDNA, one strand shown. In outline:
as §1

Another assay concerns the target ETV5 (Homo sapiens, UniProt P41161 1-510). The conditions noted are these: protein: recombinant; tags: N-terminal GST; dsDNA, one strand shown. In outline: as §1
Another assay addresses HSF1 (Homo sapiens, UniProt Q00613 1-529). The settings on record: protein: recombinant; tags: N-terminal GST; chain copies: 3; dsDNA, one strand shown. An outline of the steps: as §1
The next assay addresses T8, SPIC (Homo sapiens, UniProt Q8N5J4 1-248).
T8 sequence: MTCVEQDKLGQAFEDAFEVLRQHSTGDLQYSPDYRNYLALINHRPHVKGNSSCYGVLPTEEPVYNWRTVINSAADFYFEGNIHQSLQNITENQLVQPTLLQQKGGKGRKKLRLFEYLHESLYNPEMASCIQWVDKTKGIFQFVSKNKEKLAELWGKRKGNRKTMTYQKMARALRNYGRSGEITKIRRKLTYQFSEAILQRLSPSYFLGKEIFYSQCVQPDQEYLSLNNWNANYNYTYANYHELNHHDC
The settings on record: protein: recombinant; tags: N-terminal GST; dsDNA, one strand shown. In outline: as §1

For a further assay, the target named is ELF4 (Homo sapiens, UniProt Q99607 1-663). The settings on record: protein: recombinant; tags: N-terminal GST; dsDNA, one strand shown. In outline: as §1
Chain of ELF4 (Q99607 whole entry): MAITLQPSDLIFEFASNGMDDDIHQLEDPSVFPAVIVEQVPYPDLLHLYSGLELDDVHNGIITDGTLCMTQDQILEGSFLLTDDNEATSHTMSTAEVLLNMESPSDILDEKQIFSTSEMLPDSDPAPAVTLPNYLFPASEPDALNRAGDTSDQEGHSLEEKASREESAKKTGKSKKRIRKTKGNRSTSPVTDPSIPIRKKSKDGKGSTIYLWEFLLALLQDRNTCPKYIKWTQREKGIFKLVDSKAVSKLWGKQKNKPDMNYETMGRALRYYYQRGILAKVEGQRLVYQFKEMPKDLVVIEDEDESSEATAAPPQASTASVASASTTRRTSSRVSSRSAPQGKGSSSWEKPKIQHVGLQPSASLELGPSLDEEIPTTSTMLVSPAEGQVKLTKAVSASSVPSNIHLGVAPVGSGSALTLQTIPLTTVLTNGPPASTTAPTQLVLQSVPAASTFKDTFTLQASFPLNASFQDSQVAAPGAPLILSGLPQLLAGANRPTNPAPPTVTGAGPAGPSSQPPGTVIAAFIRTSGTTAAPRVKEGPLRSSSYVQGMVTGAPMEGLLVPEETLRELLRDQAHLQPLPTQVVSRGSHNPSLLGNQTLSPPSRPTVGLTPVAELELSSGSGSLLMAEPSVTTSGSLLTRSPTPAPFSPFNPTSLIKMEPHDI
Another assay has as its target T9, ELK4 (Homo sapiens, UniProt P28324-2 1-405).
T9 sequence: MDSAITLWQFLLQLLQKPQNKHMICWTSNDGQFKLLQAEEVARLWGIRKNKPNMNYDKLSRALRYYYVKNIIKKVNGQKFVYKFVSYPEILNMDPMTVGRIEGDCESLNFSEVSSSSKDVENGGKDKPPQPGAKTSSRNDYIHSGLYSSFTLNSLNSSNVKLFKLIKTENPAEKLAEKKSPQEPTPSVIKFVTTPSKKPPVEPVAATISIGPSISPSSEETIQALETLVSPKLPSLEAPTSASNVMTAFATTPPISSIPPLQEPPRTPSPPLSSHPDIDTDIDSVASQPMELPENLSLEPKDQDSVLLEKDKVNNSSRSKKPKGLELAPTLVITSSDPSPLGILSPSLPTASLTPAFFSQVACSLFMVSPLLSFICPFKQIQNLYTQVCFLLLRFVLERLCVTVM
The conditions noted are these: protein: recombinant; tags: N-terminal GST; dsDNA, one strand shown. An outline of the steps:
as §1

Another assay concerns the target T10, ETV2 (Homo sapiens, UniProt O00321 1-342).
T10 sequence: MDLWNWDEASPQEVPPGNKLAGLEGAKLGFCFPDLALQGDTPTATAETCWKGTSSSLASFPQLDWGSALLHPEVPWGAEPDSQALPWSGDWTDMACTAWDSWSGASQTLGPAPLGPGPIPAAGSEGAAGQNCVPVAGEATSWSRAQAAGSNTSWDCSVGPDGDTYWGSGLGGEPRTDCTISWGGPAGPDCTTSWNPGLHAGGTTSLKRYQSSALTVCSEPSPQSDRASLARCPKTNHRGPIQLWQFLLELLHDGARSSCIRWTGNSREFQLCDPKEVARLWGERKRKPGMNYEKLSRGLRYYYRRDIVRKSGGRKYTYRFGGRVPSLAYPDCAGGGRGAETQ
The settings on record: protein: recombinant; tags: N-terminal GST; dsDNA, one strand shown. In outline: as §1

The next assay has as its target T11, ELF3 (Homo sapiens, UniProt P78545 1-371).
T11 sequence: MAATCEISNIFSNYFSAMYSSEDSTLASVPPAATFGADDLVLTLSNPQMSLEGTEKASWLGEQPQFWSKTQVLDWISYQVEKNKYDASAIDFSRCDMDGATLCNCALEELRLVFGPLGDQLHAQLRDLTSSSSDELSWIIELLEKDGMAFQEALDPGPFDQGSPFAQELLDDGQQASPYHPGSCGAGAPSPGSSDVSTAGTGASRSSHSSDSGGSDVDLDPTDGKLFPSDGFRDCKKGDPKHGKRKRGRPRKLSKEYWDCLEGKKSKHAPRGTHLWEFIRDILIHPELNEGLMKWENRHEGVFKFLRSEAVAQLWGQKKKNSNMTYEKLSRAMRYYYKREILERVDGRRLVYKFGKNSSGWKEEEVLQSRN
The settings on record: protein: recombinant; tags: N-terminal GST; dsDNA, one strand shown. In outline:
as §1

For the next assay, the target named is CRX (Homo sapiens, UniProt O43186 1-299). The conditions noted are these: protein: recombinant; tags: N-terminal GST; dsDNA, one strand shown. In outline: as §1
Chain of CRX (O43186 whole entry): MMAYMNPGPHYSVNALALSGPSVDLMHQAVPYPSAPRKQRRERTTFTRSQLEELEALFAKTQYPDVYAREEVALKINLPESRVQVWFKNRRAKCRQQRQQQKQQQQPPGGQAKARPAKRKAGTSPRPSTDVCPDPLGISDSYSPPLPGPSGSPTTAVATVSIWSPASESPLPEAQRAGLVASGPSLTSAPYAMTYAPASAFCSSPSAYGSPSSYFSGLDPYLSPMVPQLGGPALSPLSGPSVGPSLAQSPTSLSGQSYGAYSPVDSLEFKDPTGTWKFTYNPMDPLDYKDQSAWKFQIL
For the next assay, the target named is ETV1 (Homo sapiens, UniProt P50549 1-477). The conditions noted are these: protein: recombinant; tags: N-terminal GST; dsDNA, one strand shown. An outline of the steps:
as §1

Chain of ETV5 (P41161 whole entry): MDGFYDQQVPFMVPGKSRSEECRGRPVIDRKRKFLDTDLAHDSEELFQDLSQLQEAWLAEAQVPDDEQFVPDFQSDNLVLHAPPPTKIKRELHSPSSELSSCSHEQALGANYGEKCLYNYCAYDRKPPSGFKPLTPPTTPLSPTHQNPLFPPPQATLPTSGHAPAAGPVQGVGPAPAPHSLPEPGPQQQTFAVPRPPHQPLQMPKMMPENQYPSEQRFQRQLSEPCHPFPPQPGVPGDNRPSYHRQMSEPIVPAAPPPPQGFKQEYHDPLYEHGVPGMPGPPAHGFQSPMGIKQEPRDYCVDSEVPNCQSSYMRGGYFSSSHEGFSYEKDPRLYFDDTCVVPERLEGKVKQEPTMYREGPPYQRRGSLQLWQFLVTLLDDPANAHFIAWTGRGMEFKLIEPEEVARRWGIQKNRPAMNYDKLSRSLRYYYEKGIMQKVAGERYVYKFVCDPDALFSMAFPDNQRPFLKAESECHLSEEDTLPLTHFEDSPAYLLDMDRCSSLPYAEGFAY
Chain of SPIB (Q01892 whole entry): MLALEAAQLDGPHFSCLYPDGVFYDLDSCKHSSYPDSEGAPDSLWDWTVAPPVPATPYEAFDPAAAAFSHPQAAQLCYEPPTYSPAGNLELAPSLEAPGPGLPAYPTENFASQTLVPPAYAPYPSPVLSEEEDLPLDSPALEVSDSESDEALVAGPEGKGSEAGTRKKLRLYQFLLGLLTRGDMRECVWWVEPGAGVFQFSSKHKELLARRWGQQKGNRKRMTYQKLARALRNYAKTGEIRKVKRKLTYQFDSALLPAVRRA
Chain of ETV1 (P50549 whole entry): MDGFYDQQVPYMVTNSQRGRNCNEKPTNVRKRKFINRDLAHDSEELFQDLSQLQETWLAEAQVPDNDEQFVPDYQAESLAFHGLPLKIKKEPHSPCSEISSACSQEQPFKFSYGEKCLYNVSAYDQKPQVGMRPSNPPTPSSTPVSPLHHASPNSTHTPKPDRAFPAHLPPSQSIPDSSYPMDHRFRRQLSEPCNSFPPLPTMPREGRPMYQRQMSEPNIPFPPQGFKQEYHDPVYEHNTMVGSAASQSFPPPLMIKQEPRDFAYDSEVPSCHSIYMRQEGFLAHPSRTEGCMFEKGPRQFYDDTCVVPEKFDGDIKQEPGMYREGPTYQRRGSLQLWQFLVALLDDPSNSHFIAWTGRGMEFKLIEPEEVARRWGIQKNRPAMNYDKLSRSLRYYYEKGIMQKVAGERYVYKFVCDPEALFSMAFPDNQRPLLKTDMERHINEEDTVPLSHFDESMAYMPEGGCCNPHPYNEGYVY
Chain of HSF1 (Q00613 whole entry): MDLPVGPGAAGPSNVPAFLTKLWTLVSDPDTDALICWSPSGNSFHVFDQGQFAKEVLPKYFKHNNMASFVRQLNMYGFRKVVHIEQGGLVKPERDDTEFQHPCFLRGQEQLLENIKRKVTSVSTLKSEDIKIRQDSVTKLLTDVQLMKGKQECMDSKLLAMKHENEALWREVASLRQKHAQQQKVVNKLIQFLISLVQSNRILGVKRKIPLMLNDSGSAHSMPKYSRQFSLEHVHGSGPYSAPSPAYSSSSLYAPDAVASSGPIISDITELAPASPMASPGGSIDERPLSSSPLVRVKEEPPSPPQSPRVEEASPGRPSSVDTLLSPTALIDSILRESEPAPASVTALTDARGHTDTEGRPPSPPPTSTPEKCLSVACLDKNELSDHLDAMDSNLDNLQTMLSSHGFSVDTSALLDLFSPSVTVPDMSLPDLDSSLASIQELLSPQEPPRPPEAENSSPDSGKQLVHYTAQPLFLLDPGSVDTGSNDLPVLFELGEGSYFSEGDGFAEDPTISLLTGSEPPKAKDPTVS
Chain of ELF1 (P32519 whole entry): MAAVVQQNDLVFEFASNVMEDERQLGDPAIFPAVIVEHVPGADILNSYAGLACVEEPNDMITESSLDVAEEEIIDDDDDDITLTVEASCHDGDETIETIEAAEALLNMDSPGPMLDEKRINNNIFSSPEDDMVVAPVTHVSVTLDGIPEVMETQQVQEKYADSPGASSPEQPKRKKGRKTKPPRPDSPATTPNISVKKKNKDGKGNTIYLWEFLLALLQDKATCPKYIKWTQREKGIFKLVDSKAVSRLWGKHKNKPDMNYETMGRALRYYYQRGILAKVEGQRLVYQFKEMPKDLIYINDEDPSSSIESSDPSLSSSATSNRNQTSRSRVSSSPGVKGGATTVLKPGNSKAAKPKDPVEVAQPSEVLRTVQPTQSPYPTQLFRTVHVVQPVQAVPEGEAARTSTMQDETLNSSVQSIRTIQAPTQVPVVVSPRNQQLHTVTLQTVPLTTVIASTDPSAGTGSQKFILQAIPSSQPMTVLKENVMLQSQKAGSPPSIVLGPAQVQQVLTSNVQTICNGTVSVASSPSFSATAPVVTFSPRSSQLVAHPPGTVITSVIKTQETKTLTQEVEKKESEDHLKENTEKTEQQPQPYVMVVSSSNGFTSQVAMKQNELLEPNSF

Consider CCGCAA, for which the binding signal was 1.27 fold enrichment (6-mer frequency, TF over GST control) with FLI1; 1.3 fold enrichment (6-mer frequency, TF over GST control) with ELK1; 1.36 fold enrichment (6-mer frequency, TF over GST control) with GABPA; 1.28 fold enrichment (6-mer frequency, TF over GST control) with ERG; 1.31 fold enrichment (6-mer frequency, TF over GST control) with ELF1; 1.34 fold enrichment (6-mer frequency, TF over GST control) with EHF. In addition, the binding signal with SPI1 was 1.45 fold enrichment (6-mer frequency, TF over GST control); with SPIB, 1.28 fold enrichment (6-mer frequency, TF over GST control); with ELK3, 1.34 fold enrichment (6-mer frequency, TF over GST control); with FEV, 1.29 fold enrichment (6-mer frequency, TF over GST control); with ETV5, 1.3 fold enrichment (6-mer frequency, TF over GST control); with HSF1 it was 1.07 fold enrichment (6-mer frequency, TF over GST control). The binding signal in the assay with SPIC was 1.42 fold enrichment (6-mer frequency, TF over GST control); with ELF4 it was 1.31 fold enrichment (6-mer frequency, TF over GST control); with ELK4 it was 1.36 fold enrichment (6-mer frequency, TF over GST control); with ETV2 it was 1.35 fold enrichment (6-mer frequency, TF over GST control); in the assay with ELF3, 1.39 fold enrichment (6-mer frequency, TF over GST control); with CRX, 1.01 fold enrichment (6-mer frequency, TF over GST control). Further, the binding signal in the assay with ETV1 is 1.38 fold enrichment (6-mer frequency, TF over GST control).
